Screening data (PubChem BioAssay)
An excerpt weighted towards active compounds, which were near 1.6% of everything screened.
KCNQ2 block – inhibitors of rat KCNQ2 potassium channel; CHO-K1 KCNQ2, FluxOR thallium flux, 20 min; hits give low values; B-score at 10 µM; 310,000 compounds, 1.1% hits;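 active = fluorescence ratio B-score at most minus 3 library SDs, with starting brightness B-score within 2 library SDs, cut at about -5.5 in these data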
KCNQ2 enhance – KCNQ2 (rat) channel potentiation. O88943. CHO-K1 KCNQ2, FluxOR thallium flux fluorescence; hits give high values. B-score at 10 µM. 310,000 compounds, 0.54% hits. AID 2239;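 active = fluorescence ratio B-score at least 3 SD of library B-scores, with initial fluorescence B-score within 3 of them, cut at about 5.3 in these data; same plate scores as AID 2156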;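 note: B-score of peak minus minimum over baseline fluorescence ratio after K+ and Tl+ stimulus; positive B-score means potentiation of KCNQ2 with more thallium influx and brighter signal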
KCNQ2 block conf – confirmation of rat KCNQ2 potassium channel inhibitors; shares compounds with KCNQ2 block; KCNQ2-expressing cells, thallium flux, inhibition; hits give low values; activity change, negative = inhibition, % at 10 µM; 1,000 compounds, 57% hits;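 note: 0% = vehicle wells and values are ratio percent relative to vehicle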
KCNQ1 spec – human KCNQ1 activity in KCNQ2 inhibitor specificity screen | shares compounds with KCNQ2 block | KCNQ1-expressing cells, FluxOR thallium flux fluorescence; hits give low values | activity change, negative = inhibition, % at 10 µM | 1,000 compounds, 15% hits | AID 493026;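 active = activity change at least 3 SD of negative controls below their mean in both duplicate wells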;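 note: CHO cells stably transfected with KCNQ1 and depolarized by potassium stimulus; peak minus minimum fluorescence over baseline after thallium addition; 0% = vehicle negative control and -100% = blank without thallium stimulus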
CHO parental ctr – counter-screen for KCNQ2 inhibitors: effect in parental CHO cells. shares compounds with KCNQ2 block. AID 493029. thallium flux counter-screen; hits give low values. activity change, % at 10 µM. 1,000 compounds, 14% hits;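 note: 0% = vehicle negative controls with stimulus buffer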
KCNQ2 patch conf – rat KCNQ2 inhibition confirmed by electrophysiology. calls only at 10 µM. shares compounds with KCNQ2 block. KCNQ2-expressing cells, automated patch clamp current. 550 compounds, 49% hits
* marks the source's active call; other numbers are inactive results; i = inactive; nt = not tested or not shown; + = active, no number. Unless noted, the rule behind the calls is not given here.

SMILES | KCNQ2 block | KCNQ2 enhance | KCNQ2 block conf | KCNQ1 spec | CHO parental ctr | others
CCCN(CC(=O)Nc1ccccc1OC)C(=O)c1cc(-c2cccs2)nn1-c1ccccc1 | -9.3* | -9.3 | -32%* | i | i | KCNQ2 patch conf=+
N#C/C(=C/C=C/c1ccccc1)C(=O)Nc1ccccc1 | i | nt | nt | nt | nt
CCN(CC)CCN(C(=O)c1ccc(Br)s1)c1nc2cc3c(cc2s1)OCCO3 | i | 2 | nt | nt | nt
CN(C)CC/C=C1\c2ccccc2Sc2cc(F)c(Cl)cc21 | i | nt | nt | nt | nt
O=C(O)c1ccc2c(c1)C1C=CCC1C(c1ccncc1)N2 (configuration not stated) | i | 1.9 | nt | nt | nt
Cc1ccccc1OCC(=O)Nc1ccccc1-c1ccccc1 | -6.6* | -6.6 | i | i | i
CCn1cnc2c1c(=O)n(Cc1cccc([N+](=O)[O-])c1)c(=O)n2Cc1ccccc1 | i | 0.22 | nt | nt | nt
CN(C)S(=O)(=O)c1cccc(NC(=O)c2ccc(OC(F)(F)F)cc2)c1 | i | 2.5 | nt | nt | nt
COc1ccc(OC)c(/C=C/C(=O)N2CCCc3ccccc32)c1 | -7* | -7 | -38%* | i | i | KCNQ2 patch conf=i
C=CCNC(=O)/C(C#N)=C/c1ccccc1Cl | -6.7* | -6.7 | i | i | i
O=c1c2ccccc2nc(COc2ccccc2)n1/N=C/c1ccco1 | -10* | -10 | i | i | i
CCOc1ccc2oc(C(=O)N3CCN(c4ccccc4OCC)CC3)c(C)c2c1 | -9.8* | -9.8 | i | i | i
COc1ccc(S(=O)(=O)N2CCC(C(=O)N[C@@H](C)C(=O)NCc3ccncc3)CC2)cc1 | i | 0.55 | nt | nt | nt
CC(Oc1cccc(Cl)c1)C(=O)Nc1ccccc1N1CCCCC1 (configuration not stated) | -7.1* | -7.1 | i | i | i
CC(=O)NNC(=O)c1[nH]c2ccc(Br)cc2c1-c1ccccc1 | i | 3.3 | nt | nt | nt
Cc1ccc(NC(=O)CN(C)CC(=O)NC2CCCc3ccccc32)cc1 (configuration not stated) | i | nt | nt | nt | nt
Cc1ccc(-n2nnnc2SCC(=O)NC2CCCc3ccccc32)cc1 (configuration not stated) | i | nt | nt | nt | nt
CN(Cc1ccccc1)S(=O)(=O)c1csc(C(N)=O)c1 | i | nt | nt | nt | nt
O=C1CC(=O)N(CCc2ccccc2)C(=O)N1CCc1ccccc1 | i | 2.8 | nt | nt | nt
O=[N+]([O-])c1ccc(C[n+]2cccc3c4ccccc4ccc32)cc1 | i | 1.1 | nt | nt | nt
Fc1ccc(-c2csc(N3CCC(c4ccccc4)C3)n2)cc1 (configuration not stated) | -9.5* | -9.5 | i | i | i
Cc1ccc2c(c1)C(=O)CC(c1ccc3c(c1)OCCO3)O2 (configuration not stated) | i | 0.39 | nt | nt | nt
COC1(OC)N=C(N)C2(C#N)C(c3ccc(F)cc3)C12C#N (configuration not stated) | i | 1.8 | nt | nt | nt
CCOC(=O)C1=NNC(C(=O)c2ccccc2)C1c1ccc(Cl)cc1 (configuration not stated) | -8.8* | -8.8 | -18%* | i | i | KCNQ2 patch conf=i
CCOC(=O)c1ccc(NC(=O)c2cc3c(s2)CCC3)cc1 | i | 2 | nt | nt | nt
SMILES | KCNQ2 block | KCNQ2 enhance | KCNQ2 block conf | KCNQ1 spec | CHO parental ctr | others
CN(C)CC1CCCCC1OC(=O)c1ccc(Cl)cc1 (configuration not stated) | i | 0.35 | nt | nt | nt
CC(C)=CCc1cc2c(=O)c3c(O)c4c(cc3oc2c(O)c1O)OC(C)C4(C)C (configuration not stated) | -8.6* | -8.6 | i | i | i
CCC(CC)C(=O)N1CC(=O)Nc2ccc(F)cc2C1c1ccc(F)cc1 (configuration not stated) | i | 0.24 | nt | nt | nt
CCOC(=O)c1c(-c2ccc(-c3ccccc3)cc2)csc1NC(=O)CNCCN(C)C | -8.8* | -8.8 | i | i | i
Cc1cc(C)cc(NC(=O)CCn2c(=O)c3cccn3c3ccccc32)c1 | i | nt | nt | nt | nt
Cn1nccc1C(=O)Nc1nnc(C2CC2)s1 | i | 0.08 | nt | nt | nt
CCCCCCCOC1(c2ccccc2)OC(=O)c2ccccc21 (configuration not stated) | -8.5* | -8.5 | -22%* | i | i | KCNQ2 patch conf=i
Cc1ccccc1SCC(=O)Nc1cc(C(F)(F)F)ccc1N1CCOCC1 | -9.5* | -9.5 | -30%* | i | i | KCNQ2 patch conf=i
O=C(Nc1cc(Cl)cc(Cl)c1)C(NCC1CCCO1)c1ccccc1 (configuration not stated) | -7.8* | -7.8 | i | i | i
CCC1=Nc2cc(C(=O)NCCCN3CCN(C)CC3)ccc2Sc2ccccc21 | i | nt | nt | nt | nt
